The source of these data is PubChem BioAssay (NCATS).

Holding throughout (assay): qHTS profiling for inhibitors of Plasmodium falciparum proliferation (AID 504749); note: nearly all actives have a fitted effect of over 60% in size
What all share (details): P. falciparum in erythrocytes, SYBR Green DNA, 72 h; series mostly up to 28.7 µM
In general terms: qHTS replaces the single test concentration by a dilution series.

Assay [1] has as its system Dd2. An outline of the steps: (§1)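 SYBR Green fluorescence (ex 485 nm, em 535 nm) reports parasite DNA after 72 h compound exposure of infected red cells at 0.3% parasitemia, 2.5% hematocrit; signal normalized to 0.29 uM artemisinin and vehicle wells.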
For assay [2], the system named is ICS. An outline of the steps: as §1
The test system of assay [3] is DIV14. An outline of the steps:
as §1

Assay [4] has as its system DIV17. Summed up: as §1
Assay [5] concerns FAB9. Summed up: as §1
Assay [6] deals with GB4. An outline of the steps:
as §1

The test system of assay [7] is DIV30. Summed up: as §1
In assay [8] the test system is DFO2036. Summed up:
as §1

Assay [9] has as its system ECU. Summed up:
as §1

The test system of assay [10] is HB3. An outline of the steps: as §1

The structures appear in SMILES notation. Inconclusive results are not listed. Active and inactive are the calls of the source. Calls come from the whole dose curve; as a rule, active = well fitted inhibition curve with a large enough effect; inconclusive = small, poorly fitted or top-dose-only effect; inactive = flat fitted curve, though single readings scatter.
Potency is the fitted concentration of half-maximal effect.

For `O=C1OCCN1/N=C/c1ccc([N+](=O)[O-])o1`, the Potency in assay [1] was 11.2 µM (active); in [2], 7.94 µM (active).

`CCN(CC)CCOc1ccc(C(O)(Cc2ccc(Cl)cc2)c2ccc(C)cc2)cc1` (centres undefined): the Potency is 9.53 µM (active) in assay [3]; 15.1 µM (active) in assay [4]; 10 µM (active) in assay [1]; 13.5 µM (active) in assay [6]; 8.91 µM (active) in [2]. The Potency entry in [5] was “inactive”.

As for `CC(=O)N/N=C/c1ccc([N+](=O)[O-])o1`, the Potency result in assay [3] and in [7] was “inactive” each time. Further, the Potency is 12.6 µM (active) in [1] and 5.62 µM (active) in assay [2].

For the compound `NC(=O)C(=O)N/N=C/c1ccc([N+](=O)[O-])o1`, the Potency entry in assay [8], in assay [1], in assay [9], in [5], in assay [10] and in [2] was “inactive” each time.

Regarding `CCN(CC)CCNC(=O)COc1ccc(Cl)cc1`, the Potency result in assay [7], in assay [5] and in assay [10] was “inactive” in each case. Further, the Potency in assay [1] and in assay [2] was 12.6 µM (active) each time.

On to `Oc1c(I)cc(I)c2cccnc12`, for which the Potency entry in assay [3], in [9] and in [5] was “inactive” each time.

As to `CO/N=C1\CN(c2nc3c(cc2F)c(=O)c(C(=O)O)cn3C2CC2)CC1CN` (centres undefined), the Potency was 10 µM (active) in assay [1], 9.53 µM (active) in [6], 11.2 µM (active) in assay [10] and 5.62 µM (active) in assay [2].

`CN1CCN(CCCN2c3ccccc3Sc3ccc(S(=O)(=O)N(C)C)cc32)CC1`: the Potency in [3] was 4.55 µM (active); in assay [7], 7.21 µM (active); in assay [1], 3.55 µM (active); in [9] it was 4.47 µM (active); in assay [2], 1.41 µM (active).

As to `CC(C)=CCC1C(=O)N(c2ccccc2)N(c2ccccc2)C1=O`, the Potency result in assay [5] was “inactive”.

As for `CCCCCCCCCCCCCCCC[N+](C)(C)CCN(Cc1ccc(OC)cc1)c1ncccn1`, the figures for the Potency in assay [3] and in [9] were 7.21 µM (active) and 1.12 µM (active), respectively. The Potency result in [7], in assay [5] and in [10] was “inactive” throughout.

In the case of `CN(C)CC/C=C1\c2ccccc2Sc2ccc(Cl)cc21`, the Potency is 7.57 µM (active) in [3]; 3.38 µM (active) in assay [4]; 8.91 µM (active) in assay [1]; 8.91 µM (active) in assay [5]; 10 µM (active) in assay [2].

On to `O=c1c(-c2ccccc2)c1-c1ccccc1`, for which the Potency is 10.7 µM (active) in [4]; 10 µM (active) in assay [1]; 10.7 µM (active) in assay [6]; 11.2 µM (active) in assay [10]; 4.47 µM (active) in [2].

In the case of `c1ccc(-c2ccc(C(c3ccccc3)n3ccnc3)cc2)cc1` (centres undefined), the Potency in [3] is 9.53 µM (active); in assay [4], 10.7 µM (active); in assay [7], 12 µM (active); in assay [1], 7.94 µM (active); in assay [9] it was 3.55 µM (active); in [6], 8.49 µM (active). Moreover, the Potency in [10] is 10 µM (active); in assay [2] it was 2.24 µM (active).

For `CCN(CCCc1ccccc1)CCCc1ccccc1`, the Potency result in assay [8], in assay [9], in assay [5] and in assay [10] was “inactive” each time. In addition, in [1], the Potency was 3.16 µM (active).

For `Oc1ccc(O)cc1`, the Potency result in assay [4] and in [5] was “inactive” throughout. Further, the Potency in assay [2] was 11.2 µM (active).

With `OC(CCN1CCCCC1)(c1ccccc1)c1ccccc1`, the Potency in [3] was 4.26 µM (active); in [4] it was 6.75 µM (active); in [1], 10 µM (active); in assay [6], 6.75 µM (active); in assay [2], 12.6 µM (active). Also, the Potency result in [9], in [5] and in assay [10] was “inactive” in each case.

With `CN(C)CCCOc1nn(Cc2ccccc2)c2ccccc12`, the Potency entry in assay [8], in assay [7], in assay [9], in [5], in assay [10] and in assay [2] was “inactive” each time.

Take `COC(=O)[C@H]1[C@H]2C[C@H]3c4[nH]c5ccccc5c4CCN3C[C@H]2CC[C@@H]1O`: the Potency entry in assay [3], in assay [4], in assay [7] and in assay [6] was “inactive” in each case.

Take `O=C(N/N=C/c1ccccc1O)c1ccncc1`: the Potency in assay [8] was 7.94 µM (active); in [1] it was 11.2 µM (active); in [2] it was 3.55 µM (active). For the same compound, the Potency entry in [5] was “inactive”.

Regarding `Cc1cccc(C)c1NC(=O)CN1CCN(CCCC(c2ccc(F)cc2)c2ccc(F)cc2)CC1`, the Potency result in assay [8] and in [5] was “inactive” each time. Also, in assay [2], the Potency is 3.55 µM (active).

Regarding `COc1ccc(CN2CCN(C(c3ccc(F)cc3)c3ccc(F)cc3)CC2)c(OC)c1OC`, the Potency in assay [3] is 12 µM (active); in assay [4] it was 12 µM (active); in assay [7], 16.9 µM (active); in [1] it was 7.94 µM (active); in assay [9] it was 12.6 µM (active); in assay [6] it was 9.53 µM (active). In addition, the Potency is 11.2 µM (active) in assay [10] and 2.24 µM (active) in assay [2].

With `Oc1ccc(Cl)cc1Sc1cc(Cl)ccc1O`, the Potency entry in [8], in [1], in assay [5] and in assay [10] was “inactive” each time. In addition, the Potency in [2] was 8.91 µM (active).

For `CNCCC=C1c2ccccc2CCc2ccccc21`, the Potency in [3] is 2.13 µM (active); in assay [4], 3.79 µM (active); in [1], 8.91 µM (active); in assay [6], 8.49 µM (active); in [2], 11.2 µM (active). Further, the Potency entry in [5] and in assay [10] was “inactive” throughout.

In the case of `Oc1c(I)cc(Cl)c2cccnc12`, the Potency result in assay [4], in assay [7], in assay [1], in [9], in assay [5] and in [10] was “inactive” throughout.

Take `CC(C)NC[C@@H](O)COc1cccc2ccccc12`: the Potency in assay [3] is 13.5 µM (active); in assay [4] it was 9.53 µM (active); in assay [1], 12.6 µM (active); in assay [6] it was 12 µM (active); in assay [2] it was 7.08 µM (active). For the same compound, the Potency entry in assay [5] was “inactive”.

Consider `CN1CCN(C(c2ccccc2)c2ccccc2)CC1`, for which the Potency result in [8], in assay [7], in [9], in assay [5], in assay [10] and in [2] was “inactive” each time.

Take `CN=C(NC#N)Nc1ccc(C2=NNC(=O)CC2C)cc1` (centres undefined): the Potency result in assay [3], in assay [4], in [7] and in assay [6] was “inactive” in each case.

As to `C=C(CC)C(=O)c1ccc(OCC(=O)O)c(Cl)c1Cl`, the Potency was 11.2 µM (active) in assay [1] and 10 µM (active) in assay [2].

Take `CCOC(=O)/C=C(C)/C=C/C=C(C)/C=C/c1c(C)cc(OC)c(C)c1C`: the Potency entry in assay [3], in assay [7], in assay [5] and in assay [6] was “inactive” each time.

Regarding `Cc1ccc(O)c2ncccc12`, the Potency result in [7], in [5] and in assay [10] was “inactive” each time.

Turning to `c1ccc(CNCCNCc2ccccc2)cc1`, the Potency in assay [3] is 3.79 µM (active); in assay [4] it was 6.01 µM (active); in [1] it was 11.2 µM (active); in assay [9] it was 11.2 µM (active). The Potency entry in assay [5] and in assay [10] was “inactive” throughout.
